This is an account of results in article PMC12670160, “A drug-repurposing screen of FDA- and EMA-approved drugs identifies two NF-κB inhibitors active against eumycetoma” (Journal of Antimicrobial Chemotherapy, 2025).

Structures are written as SMILES. Counter-ions that a name gives are not always drawn. Like-named read-outs stand apart in the source and are kept apart here. Among all 5,300 compounds or so, about 130 (2.5%) showed an effect of 50% or more. The sample as a whole holds a higher share of strong results than the screen did. Peptide text beside a SMILES is read from it.

The subject of this test is M. mycetomatis strain mm55. Particulars: primary screen, metabolic activity vs growth control, 96 h, 2 µM, inhibitor.

For `O=C(CNC(=O)c1cccc(C(F)(F)F)c1)N[C@@H]1CCN(Cc2ccc(Cl)cc2)C1` [ONC0002608, teijincompound1], the “% viability” value was 76.98%. Still for that read-out and setting: for `CCOC(=O)c1c2c3c(cccc3[nH]c1=O)C(=O)c1ccccc1-2` [ONC0001061, nqdi1] the value was 43.7%. The same measure, in the same setting: for `Clc1ccc(C(Cn2ccnc2)OCc2ccc(Sc3ccccc3)cc2)c(Cl)c1` (stereo not drawn) [ONC0004926, fenticonazole nitrate] the value was 131.8%; for `CC(=O)NC1[C@@H](O)OC(CO)[C@@H](O)[C@H]1O` (stereo partly shown) [ONC0002960, nacetylmannosamine], 104.5%; for `CC[C@@]1(O)C(=O)OCc2c1cc1n(c2=O)Cc2cc3c(N)cccc3nc2-1` [ONC0005467, 9aminocamptothecin], 102.4%. Still for that read-out and setting: for `CCCN1CCC[C@H](c2cccc(O)c2)C1` [ONC0002744, r33hydroxyphenylnpropylpiperidine hydrochloride] the value was 58.06%; for `CCNCC(O)c1cccc(O)c1` (stereo not shown) [ONC0003685], 42.26%; for `C/C(=C\c1csc(C)n1)[C@H]1C[C@@H]2O[C@]2(C)CCC[C@H](C)[C@H](O)[C@@H](C)C(=O)C(C)(C)[C@H](O)CC(=O)O1` [ONC0004615, patupilone epo906 epothilone b], 75.3%. On to `[N-]=[N+]=N[C@]1(CO)O[C@@H](n2ccc(N)nc2=O)[C@H](O)[C@@H]1O` [ONC0001768, r1479], for which the “% viability” value is recorded as 81.29%. On the same count and under the same terms, for `Clc1ccc(COC(Cn2ccnc2)c2ccc(Cl)cc2Cl)cc1` (stereo not drawn) [ONC0000666, econazole nitrate] the value was 102.4%; for `CC(C)NC(=O)COc1cccc(-c2nc(Nc3ccc4[nH]ncc4c3)c3ccccc3n2)c1` [ONC0001882, slx2119], 46.69%; for `CC(C)S(=O)(=O)NC[C@H](C)c1ccc(-c2ccc(CCNS(C)(=O)=O)cc2)cc1` [ONC0000792, mibampator], 65.07%.

Turning to `C=C[C@H]1C[N@@]2CC[C@H]1C[C@@H]2[C@@H](O)c1ccnc2ccc(OC)cc12` [ONC0003347, quinidine gluconate], the “% viability” value is reported as 101.1%.

With `CC[C@H](C)[C@@H]([C@@H](CC(=O)N1CCC[C@H]1[C@H](OC)[C@@H](C)C(=O)N[C@@H](Cc1ccccc1)c1nccs1)OC)N(C)C(=O)[C@@H](NC(=O)[C@H](C(C)C)N(C)C)C(C)C` [ONC0003667, dolastin10], the “% viability” value worked out at 74.88%. The same measure, in the same setting: for `Oc1ccc(-c2nc(-c3ccncc3)c(-c3ccc(F)cc3)[nH]2)cc1` [ONC0000026, sb202190] the value was 54.44%; for `Cc1cc(-c2ccc(/N=N/c3ccc4c(S(=O)(=O)O)cc(S(=O)(=O)O)c(N)c4c3O)c(C)c2)ccc1/N=N/c1ccc2c(S(=O)(=O)O)cc(S(=O)(=O)O)c(N)c2c1O` [ONC0003296, evans blue], 49.05%.

As to `Cc1cc(NC(=O)C2C(=O)c3ccccc3S(=O)(=O)N2C)no1` (stereo not shown) [ONC0002885, isoxicam], the “% viability” value came out at 123.7%.

With `COc1nc(C)nc(Cl)c1N=C1NCCN1` [ONC0003528, moxonidine], the “% viability” value is reported as 108%. On the same count and under the same terms, for `CCCCCCCCCCCCCCCC(=O)OC[C@H](O)[C@H]1OC(=O)C(=O)C1O` (stereo partly shown) [ONC0004072, ascorbyl palmitate] the value was 135.5%; for `COC(=O)[C@H](CCCNC(=N)N)NS(=O)(=O)c1ccc(C)cc1` [ONC0004976, tame], 63.05%; for `CSC[C@H](N)C(=O)O` [ONC0003388, smethylcysteine], 83.56%. Same read-out and setting: for `CC/C(=C(\c1ccc(O)cc1)c1ccc(OCCNC)cc1)c1ccccc1` [ONC0004522, endoxifen hcl] the value was 48.7%. Still for that read-out and setting: for `CC(C)C[C@@H](N)C(=O)N[C@H]1C(=O)N[C@@H](CC(N)=O)C(=O)N[C@H]2C(=O)N[C@H]3C(=O)N[C@H](C(=O)N[C@H](C(=O)O)c4cc(O)cc(O)c4-c4cc3ccc4O)[C@H](O)c3ccc(c(Cl)c3)Oc3cc2cc(c3O[C@@H]2O[C@H](CO)[C@@H](O)[C@H](O)[C@H]2O[C@H]2C[C@](C)(N)[C@H](O)[C@H](C)O2)Oc2ccc(cc2Cl)[C@H]1O` [ONC0002123, norvancomycin hydrochloride] the value was 86.02%; for `C=C(NNC(=S)NNC(=S)Nc1ccccc1Cl)c1ccccn1` [ONC0001982, n2chlorophenyl22e212pyridinylethylidenehydrazinocarbothioylhydrazinecarbothioamide], 78.69%; for `CCCCCCCCCCCCCCOS(=O)(=O)O` [ONC0003317, sodium tetradecyl sulfate], 84.61%. Take `O=C(O)CC(O)(CC(=O)O)C(=O)O.[Li].[Li].[Li]` [ONC0004255, lithium citrate hydrate]: the “% viability” value was found to be 60.67%. Same read-out and setting: for `O=C1c2c(O)cccc2[C@H]([C@@H]2O[C@H](CO)[C@@H](O)[C@H](O)[C@H]2O)c2cc(CO)cc(O)c21` [ONC0002367, aloin] the value was 94.66%; for `CC(C)NCC(O)c1ccc([N+](=O)[O-])cc1` (stereo not shown) [ONC0002319, nifenalol], 49.56%; for `Cc1ccc(OC[C@@H](O)[C@H](C)NC(C)C)c2c1CCC2` [ONC0001929, ici118551], 52.35%.

For the compound `CN(C)CC/C=C1/c2ccccc2COc2ccc(CC(=O)O)cc21` [ONC0004990, olopatadine hydrochloride opatanol], the “% viability” value worked out at 101%. Turning to `NCCCCCCCCCCNS(=O)(=O)c1cccc2c(Cl)cccc12` [ONC0002708, a7], the “% viability” value amounted to 47.48%.

Take `N[C@@H](CC(=O)O)C(=O)O` [ONC0005584, lasparticacid]: the “% viability” value is 67.27%. For `CC/C=C\C/C=C\C/C=C/C/C=C\C/C=C\C/C=C\CCC(=O)OCC` [ONC0002811], the “% viability” value came out at 151.6%.

As for `CCN(CCCOc1ccc2c(Nc3cc(CC(=O)Nc4cccc(F)c4)n[nH]3)ncnc2c1)CCOP(=O)(O)O` [ONC0002222, azd1152], the “% viability” value is recorded as 73.5%.

Consider `CN1CCCC1c1cccnc1` (stereo not shown) [ONC0005499, nicotine bitartrate], for which the “% viability” value is 91%. Turning to `N[C@@H](CN1C=CC(=O)C(=O)C1)C(=O)O` [ONC0002117, lmimosine], the “% viability” value was 76.12%. In the case of `Cc1oc(=O)oc1COC(=O)C1=C([C@H]2CCCO2)S[C@@H]2[C@@H]([C@@H](C)O)C(=O)N12` [ONC0001072, faropenem daloxate], the “% viability” value was found to be 41.67%. Still for that read-out and setting: for `Cc1cc(C(=CNc2ccc(Cl)cc2)C(=O)Nc2ccc(Cl)cc2)on1` [ONC0000028, ccmi] the value was 80.11%. On the same count and under the same terms, for `CO[C@H]1C[C@H](O[C@H]2CC[C@@]3(C)[C@H](CC[C@@H]4[C@@H]3CC[C@]3(C)[C@@H](C5=CC(=O)OC5)[C@@H](OC(C)=O)C[C@]43O)C2)O[C@@H](C)[C@@H]1O` [ONC0000896, oleandrin] the value was 70.17%; for `N=C(N)c1cc2ccc(OC(=O)c3cccs3)cc2s1` [ONC0004238, bcx 1470 methanesulfonate], 62.8%.

As for `CN1CCOC(c2ccccc2)c2ccccc2C1` (stereo not drawn) [ONC0000697, nefopam], the “% viability” value came to 116%. The same measure, in the same setting: for `Nc1c[n+](N2CCOCC2)no1` [ONC0003799, linsidomine] the value was 49.48%; for `CN1c2c(nc(N)[nH]c2=O)NC[C@@H]1CNc1ccc(C(=O)N[C@@H](CCC(=O)O)C(=O)O)cc1` [ONC0002220, levomefolate calcium], 182.5%; for `CC(C)NCC(O)c1ccc(O)c(O)c1` (stereo not shown) [ONC0000608, isoproterenol hydrochloride], 81.88%. In the case of `Cc1ccc(S(=O)(=O)/C=C/C#N)cc1` [bay117082], the “% viability” value stood at 112.1%. Still for that read-out and setting: for `CNC(=O)c1ccc2cc([C@]3(O)CCn4cncc43)ccc2c1` [ONC0004670, tak700 orteronel] the value was 115.9%; for `CC(C)[C@@H]1CC[C@@H](C)C[C@@H]1P(=O)(c1ccccc1)c1ccccc1` [ONC0003951, dpo1], 47.19%. Turning to `CCCCCC(C)N` (stereo not drawn) [ONC0003207, tuaminoheptane sulfate], the “% viability” value came to 110.6%.

Consider `O=C(O)CCn1c2c(c3ccccc31)C[C@H](NS(=O)(=O)c1ccc(F)cc1)CC2` [ONC0000918, ramatroban], for which the “% viability” value is reported as 93.57%. On the same count and under the same terms, for `CC(=O)OC[C@H](N)C(=O)O.Cl` [ONC0000420, oacetyllserine hcl] the value was 77.43%; for `CO[C@H]1/C=C/O[C@@]2(C)Oc3c(C)c(O)c4c(O)c(c(/C=N/N5CCN(C)CC5)c(O)c4c3C2=O)NC(=O)/C(C)=C\C=C\[C@H](C)[C@H](O)[C@@H](C)[C@@H](O)[C@@H](C)[C@H](OC(C)=O)[C@@H]1C` [ONC0003357, rifampin], 107.5%; for `Cc1ccc2c(c1CCC(=O)O)CC[C@@H](NS(=O)(=O)c1ccc(Cl)cc1)C2` [ONC0001303, terutroban], 45.19%. Still for that read-out and setting: for `Cc1cccc(-c2[nH]c(C(C)(C)C)nc2-c2ccc3c(c2)OCO3)n1` [ONC0005219, sb505124] the value was 129%.

Regarding `CC(C)CC1NC(=O)C(C(C)C)NC(=O)C2CCCN2C(=O)C(CC(=O)O)NC(=O)C(Cc2c[nH]c3ccccc23)NC1=O` (stereo not shown) [ONC0004583, bq123] (cyclo(DPVLW); configuration not given here), the “% viability” value was determined as 106.9%. Same read-out and setting: for `NC(N)=NCCC[C@H](N)C(=O)NCC(=O)N[C@@H](CC(=O)O)C(=O)N[C@@H](CO)C(=O)O` [ONC0002282, argglyaspser] the value was 101.1%.

For the compound `Cc1cccc(Oc2nc3c(C)cccn3c(=O)c2/C=C(\C#N)c2nc3ccccc3s2)c1` [ONC0001281, ccg63802], the “% viability” value is recorded as 68.65%. Still for that read-out and setting: for `CCOC(=O)c1ccccc1OC(=O)CCCCCCCC(=O)Oc1ccccc1C(=O)OCC` [ONC0003554, tu2100] the value was 98.87%. Consider `O=C(NCc1cccc(O)c1)Nc1nc(-c2ccncc2)cs1` [ONC0005121, rki1447], for which, where the note is “Madurella mycetomatis metabolic activity at 2µM (%)”, the “% viability” value amounted to 69.4%. In the case of `C[C@@H](c1nc(-c2ccc(C#N)cc2)cs1)[C@](O)(Cn1cncn1)c1cc(F)ccc1F` [Isavuconazole], the “% viability” value turned out to be 3.591%. On the same count and under the same terms, for `CC(=O)Nc1ccc(C(=O)NC(C)(C)C)cc1` [ONC0002880] the value was 98.46%; for `N#Cc1ccc(Cn2cncc2CN2CCN(c3cccc(Cl)c3)C(=O)C2)cc1` [ONC0000972, l778123 hydrochloride], 78.78%.
